{
  "source": "PubChem BioAssay (Tox21)",
  "note": "Records with an inconclusive call do not appear. Values without a mark were called inactive. The call rests on the fitted dose curve; in most records, active means well fitted activation curve with a large enough effect in the repeat runs; inconclusive means weak or mixed curves; inactive means no such curve, though single readings can be large or run the other way. Positions of bridges follow the written chain, without caps; N, C: chain ends. Non-standard residues stand in square brackets, D forms with d. Residues, ends and D or L forms follow the SMILES beside them. *: point of attachment. X1 = CC[C@@H](C)[C@@H](N)C1=N[C@H](C(=O)*)CS1; d(aIle) = CC[C@H](C)[C@@H](N)C(=O)O; dOrn = NCCC[C@@H](N)C(=O)O",
  "data": [
    {"biological_target": "Nuclear receptor subfamily 1 group I member 2 (Rattus norvegicus) (UniProt Q9R1A7)", "sequence (Q9R1A7 whole entry, looked up)": "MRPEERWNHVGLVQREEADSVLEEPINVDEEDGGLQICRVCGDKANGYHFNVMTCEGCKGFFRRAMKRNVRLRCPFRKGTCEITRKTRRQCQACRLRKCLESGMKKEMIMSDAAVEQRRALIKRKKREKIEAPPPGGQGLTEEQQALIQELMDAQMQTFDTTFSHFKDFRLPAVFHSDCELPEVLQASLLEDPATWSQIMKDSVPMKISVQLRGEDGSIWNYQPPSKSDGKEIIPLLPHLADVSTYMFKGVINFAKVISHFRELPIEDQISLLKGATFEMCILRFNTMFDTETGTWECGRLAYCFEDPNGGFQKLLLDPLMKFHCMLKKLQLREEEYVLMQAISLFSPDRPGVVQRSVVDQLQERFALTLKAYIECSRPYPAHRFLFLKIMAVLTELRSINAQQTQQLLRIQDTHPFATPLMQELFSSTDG", "assay": "Rat pregnane X receptor (rPXR) activation by small molecules, qHTS assay (AID 1346983); further: on the % scale 0 is the no-effect control and ±100 the full control effect; nearly all actives have a fitted effect of over 20% in size", "settings": "rPXR luciferase reporter cells, One-Glo luminescence, 24 h; max activation: hits give high values", "summary_of_the_method": "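Cell-based rPXR activation assay: rPXR cells, 2,000 per well, rested 5hr at 37 C, then exposed to compounds in DMSO for 24 hr at 37 C. Luciferase activity read by One-Glo luminescence after 30 min at room temperature.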", "units": {"max activation": "%"}, "values": [
      {"molecule": "NC(N)=NCc1cccc(I)c1", "max activation": -16.9},
      {"molecule": "CCOc1cc(CC(=O)N[C@@H](CC(C)C)c2ccccc2N2CCCCC2)ccc1C(=O)O", "max activation": -4.89},
      {"molecule": "O=C(O)COc1ccccc1/C=N/NC(=O)c1ccncc1", "max activation": -3.2},
      {"molecule": "CC12CCC(C[N+](C)(CCC[N+](C)(C)C)C1)C2(C)C", "note": "(configuration not stated)", "max activation": -1.76},
      {"molecule": "CN(C)CCC(O)(c1ccccc1)c1ccccc1Cl", "note": "(configuration not stated)", "max activation": 2.06},
      {"molecule": "CCN(CC)CCOC[C@H]1O[C@@H](O)[C@H](OCCN(CC)CC)[C@@H](O)[C@@H]1O", "max activation": -3.03},
      {"molecule": "CC[C@@H](C)[C@@H](N)C1=N[C@H](C(=O)N[C@@H](CC(C)C)C(=O)N[C@@H](CCC(=O)O)C(=O)N[C@@H](C(=O)N[C@@H]2CCCCNC(=O)[C@@H](CC(N)=O)NC(=O)[C@@H](CC(=O)O)NC(=O)[C@@H](Cc3cnc[nH]3)NC(=O)[C@@H](Cc3ccccc3)NC(=O)[C@@H]([C@H](C)CC)NC(=O)[C@@H](CCCN)NC2=O)[C@@H](C)CC)CS1", "note": "(X1-LE[d(aIle)][dK][dOrn][dI][dF][dH][dD][dN]; lactam 4-C)", "max activation": -0.877},
      {"molecule": "N=C(N)c1ccc(/C=C/c2ccc(C(=N)N)cc2O)cc1", "max activation": -1.55},
      {"molecule": "FC(F)(F)C(F)(F)C(F)(F)C(F)(F)C(F)(F)F", "max activation": -2.03},
      {"molecule": "N[C@H](CO)C(=O)O", "max activation": -0.898},
      {"molecule": "CCC(NC(C)C)C(O)c1ccc(O)c(O)c1", "note": "(configuration not stated)", "max activation": -0.219},
      {"molecule": "Cc1cc(-c2ccc(N=Nc3ccc4c(S(=O)(=O)O)cc(S(=O)(=O)O)c(N)c4c3O)c(C)c2)ccc1N=Nc1ccc2c(S(=O)(=O)O)cc(S(=O)(=O)O)c(N)c2c1O", "max activation": -5.28}
    ]}
  ]
}
